Compounds with a hit are over-represented: about 10% of the library has one in this group of screens.
MmCpn inh: Inhibitors of TCP-1 ring complex (TRiC) of Methanococcus maripaludis (MmCpn): qHTS; Chaperonin Mm-Cpn (Methanococcus maripaludis); purified Mm-Cpn ATPase, ADP Transcreener TR-FRET; Potency, µM (series often up to 76.9 µM), hits mostly inhibitors; 0.031% of 330,000 active; AID 504842, 2011; also: nearly all actives have a fitted effect of over 80% in size
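ATPase read-out: TR-FRET ADP immunoassay (anti-ADP Eu cryptate vs ADP-d2), ex 320 nm, em 590/665 nm; signal drops as ADP forms. Enzyme 25 nM, ATP 10 uM, 30 min at 37°C after 10 min compound preincubation.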
CCT modulator: High-Throughput Screening for Modulators of Cytosolic Chaperonin Activity; 0.3% of 360,000 active; activity change, % (no concentration beside the values), hits read low; purified chaperonin ATPase assay, HTRF ADP detection, 30 min; in the data active = activity change below about -30%
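Enzyme 40 or 20 nM (batch-dependent) in Tris pH 7.4/KCl/MgCl2/DTT; cpd 76 uM single point; ATP 10 uM; 30 min 37 °C; Transcreener ADP HTRF detection, 30 min RT; ratio 665/615.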
G9a inh: qHTS Assay for Inhibitors of Histone Lysine Methyltransferase G9a | 8.8% of 350,000 active | Histone-lysine N-methyltransferase EHMT2 (Homo sapiens), Q96KQ7 | Potency, µM (highest dose often 102 µM), usual class: inhibitors | G9a H3K9 monomethylation, AlphaScreen, 2 h; also: nearly all actives have a fitted effect of over 75% in size
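Step 1: enzyme (final 20 nM) with compound, 15 min RT. Step 2: substrate peptide 500 nM and SAM 20 uM, 2 h RT. Step 3: anti-H3K9me1 antibody and AlphaScreen beads, 10 min, then plate read.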
PLK1 PBD inh: qHTS for Inhibitors of PLK1-PDB (polo-like kinase 1 - polo-box domain): Primary Screen. Serine/threonine-protein kinase PLK1 (Homo sapiens), P53350. Plk1 PBD binding of FITC phosphopeptide, fluorescence polarization. Potency, µM, usual class: inhibitors. 2.8% of 360,000 active. AID 720504, 2013; also: series mostly up to about 57 µM; nearly all actives have a fitted effect of over 65% in size
Target sequence (P53350 whole entry, looked up, the tested form may be a part): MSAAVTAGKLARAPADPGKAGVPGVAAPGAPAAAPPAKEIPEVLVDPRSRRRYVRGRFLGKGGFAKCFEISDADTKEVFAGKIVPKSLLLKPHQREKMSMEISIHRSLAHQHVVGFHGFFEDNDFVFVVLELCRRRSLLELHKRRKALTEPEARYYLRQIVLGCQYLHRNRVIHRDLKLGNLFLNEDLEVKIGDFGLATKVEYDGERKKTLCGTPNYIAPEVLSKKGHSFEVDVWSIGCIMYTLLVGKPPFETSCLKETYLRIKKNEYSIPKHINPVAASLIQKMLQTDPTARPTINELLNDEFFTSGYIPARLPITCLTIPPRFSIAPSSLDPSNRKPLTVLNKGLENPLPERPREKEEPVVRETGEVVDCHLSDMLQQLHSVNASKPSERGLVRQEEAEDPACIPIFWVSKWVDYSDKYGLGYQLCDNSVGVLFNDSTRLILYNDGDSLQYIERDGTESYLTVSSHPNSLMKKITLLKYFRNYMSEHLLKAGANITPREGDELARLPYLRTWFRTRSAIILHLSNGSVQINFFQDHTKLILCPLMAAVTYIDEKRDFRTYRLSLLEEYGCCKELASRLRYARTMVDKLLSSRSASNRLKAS
Sfp inh: qHTS Assay for Inhibitors of Bacillus subtilis Sfp phosphopantetheinyl transferase (PPTase) | Potency, µM, most hits filed as inhibitors | 3.5% of 310,000 active | Biochemical Sfp PPTase activity, qHTS;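 also: the enzyme is Sfp with the accession as filed and its product quenches rhodamine fluorescence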
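Step 1, compound plus 15 nM Sfp-PPTase, 15 min, room temperature. Step 2, add rhodamine-CoA (5 uM) and BHQ-2-YbbR (12.5 uM). Step 3, read 525/598 nm fluorescence at 0 and 30 min.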
VDR inhibitor: Inhibitors of the vitamin D receptor (VDR): qHTS; Vitamin D3 receptor (Homo sapiens), P11473; VDR-SRC2-3 peptide fluorescence polarization, 2 h; Potency, µM, actives largely listed as inhibitors; 0.93% of 400,000 active
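Two reagent solutions held at 4 deg C in the dark were dispensed, compounds pinned at 23 nl, and the mixture incubated 2 h at room temperature. Read-out: fluorescence polarization of VDR–SRC2-3 peptide binding.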
Hits are given with their value; [ ] = another dose, or the depositor's remark. Unless noted, calls follow the shape of the dose curve; as a rule, active = well fitted curve in the direction sought with a large enough effect; inconclusive = small, poorly fitted or top-dose-only effect, or another doubt; inactive = no such curve, though single readings can be large; an effect the other way counts as inactive or inconclusive.

Results for COc1ccc(C(=O)NC(=S)NCCO)cc1Br ?
MmCpn inh: inactive; CCT modulator: inactive; G9a inh: 45µM; PLK1 PBD inh: inactive; Sfp inh: inconclusive; VDR inhibitor: inactive

Results for Cc1cc(C)c2c(n1)nn1c(C)c(CCC(=O)Nc3cccc(C)c3C)c(C)nc21 ?
G9a inh: inactive; VDR inhibitor: inactive

What do the screens show for `Cc1ccccc1-n1nnnc1SCc1ncc(-c2ccccc2)o1`?
MmCpn inh: inactive; CCT modulator: inactive; G9a inh: inconclusive; PLK1 PBD inh: inactive; Sfp inh: inactive; VDR inhibitor: inactive

Results for O=C(CC1C(=O)NCCN1Cc1cccc(C(F)(F)F)c1)NC1CCCCCC1 (configuration not stated) ?
MmCpn inh: inactive; CCT modulator: inactive; G9a inh: 40µM; PLK1 PBD inh: inactive; Sfp inh: inactive; VDR inhibitor: inactive

What do the screens show for `Cc1ccc(NC(=O)Cn2c(=O)n(CCc3ccccc3)c(=O)c3c4c(sc32)CCCC4)cc1C`?
G9a inh: inactive; VDR inhibitor: inactive

Results for COc1cccc(/C=C/C(=O)Oc2ccc(C(=O)c3ccc(F)cc3)cc2)c1 ?
MmCpn inh: inactive; CCT modulator: inactive; G9a inh: inactive; PLK1 PBD inh: inactive; Sfp inh: inactive; VDR inhibitor: inactive

How did CCn1c(SCC(=O)Nc2ccc(C)cc2Br)nnc1-c1nonc1NC(C)=O do in these assays?
G9a inh: inactive; VDR inhibitor: inactive

How did CCc1cc(/C(Cc2ccccn2)=N\Nc2ccccc2)c(O)cc1O do in these assays?
MmCpn inh: inactive; CCT modulator: inactive; G9a inh: 2.51µM; PLK1 PBD inh: inactive; Sfp inh: inactive; VDR inhibitor: inactive

What do the screens show for `COc1cccc(/C=C2/C(=O)NN(c3ccc(C)c(C)c3)C2=O)c1`?
MmCpn inh: inactive; CCT modulator: inactive; G9a inh: 44.7µM; PLK1 PBD inh: 5.97µM; Sfp inh: inactive; VDR inhibitor: 79.4µM

How did CCCCC(=O)OCC(=O)[C@]1(O)Cc2c(O)c3c(c(O)c2[C@H](OC2CC(NC(=O)C(F)(F)F)C(O)C(C)O2)C1)C(=O)c1c(OC)cccc1C3=O (some centres not stated) do in these assays?
G9a inh: 8.9µM; Sfp inh: inactive; VDR inhibitor: inconclusive

What do the screens show for `CC1CCCN(CCC(=O)c2ccc(Br)cc2)C1` (configuration not stated)?
MmCpn inh: inactive; CCT modulator: inactive; G9a inh: inconclusive; PLK1 PBD inh: 3.36µM; Sfp inh: inactive; VDR inhibitor: 79.4µM

Results for O=C(O)CNC(=O)CC1S/C(=N/N=C2\CSC(=O)N2)NC1=O (configuration not stated) ?
MmCpn inh: inactive; CCT modulator: inactive; G9a inh: inactive; PLK1 PBD inh: inactive; Sfp inh: 4µM; VDR inhibitor: inactive

Results for Cc1ccc(C(=O)CN(Cc2ccccc2)C2=NCCS2)cc1 ?
MmCpn inh: inactive; CCT modulator: inactive; G9a inh: inconclusive; PLK1 PBD inh: inactive; Sfp inh: inactive; VDR inhibitor: inactive

Results for Cc1cccc(C)c1NC(=O)COC(=O)c1cc(=O)c2ccccc2o1 ?
MmCpn inh: inactive; CCT modulator: inactive; G9a inh: inconclusive; PLK1 PBD inh: 21µM; Sfp inh: inactive; VDR inhibitor: inconclusive

What do the screens show for `COc1ccc(C(=O)NCC(c2ccc(N(C)C)cc2)N2CCc3ccccc32)cc1OC` (configuration not stated)?
G9a inh: 25.1µM; VDR inhibitor: inactive

What do the screens show for `O=C(NCCOc1ccccc1)C1Nc2ccc(C(F)(F)F)cc2C2c3ccccc3CC12` (configuration not stated)?
CCT modulator: inactive; PLK1 PBD inh: inactive; VDR inhibitor: inactive

How did Cc1ccc(-c2nnc(Nc3ccc(O)cc3)c3ccccc23)cc1S(=O)(=O)N1CCCCC1 do in these assays?
G9a inh: inactive; VDR inhibitor: inactive

What do the screens show for `CCOc1ccccc1NC(=O)CSc1nnc(-c2cnccn2)n1CC`?
MmCpn inh: inactive; CCT modulator: inactive; G9a inh: inactive; PLK1 PBD inh: inactive; Sfp inh: inactive; VDR inhibitor: inactive

Results for O=C(NCC(=O)N1CC=C(c2ccccc2)CC1)c1ccc(OC(F)F)cc1 ?
MmCpn inh: inactive; CCT modulator: inactive; PLK1 PBD inh: inactive; VDR inhibitor: inactive

What do the screens show for `N#Cc1c(Sc2ncc(C(F)(F)F)cc2Cl)nsc1C/C=N\OCc1ccccc1Br`?
MmCpn inh: inactive; CCT modulator: inactive; G9a inh: 20µM; PLK1 PBD inh: inactive; Sfp inh: inactive; VDR inhibitor: inactive

Results for CCOC(=O)c1c(C2COc3ccccc3O2)csc1N (configuration not stated) ?
MmCpn inh: inactive; CCT modulator: -41; G9a inh: 50µM; PLK1 PBD inh: inactive; Sfp inh: inactive; VDR inhibitor: inactive

Results for Brc1ccccc1OCCN1CCOCC1 ?
MmCpn inh: inactive; CCT modulator: inactive; G9a inh: 25µM; PLK1 PBD inh: inactive; Sfp inh: inconclusive; VDR inhibitor: inactive

What do the screens show for `Cc1ccc(CSc2nnc(-c3ccc4c(c3)OCO4)o2)cc1`?
MmCpn inh: inactive; CCT modulator: inactive; G9a inh: inactive; PLK1 PBD inh: inactive; Sfp inh: inactive; VDR inhibitor: inactive

What do the screens show for `CC[C@@H]1C=C(C)C[C@H](C)C[C@H](OC)[C@H]2O[C@@](O)(C(=O)C(=O)N3CCCC[C@H]3C(=O)O[C@H](/C(C)=C/[C@@H]3CC[C@@H](O)[C@H](OC)C3)[C@H](C)[C@@H](O)CC1=O)[C@H](C)C[C@@H]2OC`?
MmCpn inh: inactive; G9a inh: inconclusive; Sfp inh: inactive

How did CCCOc1ccc(CNC(=O)C(NS(=O)(=O)c2cccs2)C(C)C)cc1 (configuration not stated) do in these assays?
G9a inh: inactive[12.7 µM]; VDR inhibitor: inactive

Results for CCOc1ccccc1C(=O)N1CCC(c2nc3ccccc3o2)CC1 ?
G9a inh: inactive; VDR inhibitor: inactive

What do the screens show for `CCC(C)NC(=O)CSc1nc(-c2cccs2)cc(C(F)(F)F)n1` (configuration not stated)?
MmCpn inh: inactive; CCT modulator: inactive; G9a inh: inactive; PLK1 PBD inh: inactive; Sfp inh: inactive; VDR inhibitor: inactive

Results for CC1=NN(c2ccccc2)C(=O)C1N=Nc1ccc(N)cc1 (configuration not stated) ?
MmCpn inh: inactive; CCT modulator: inactive; G9a inh: inconclusive; PLK1 PBD inh: 24µM; Sfp inh: inactive; VDR inhibitor: inactive

What do the screens show for `CCOc1ccc(OC(=O)c2cn(-c3ccc(C)cc3)c(=O)c3ccccc23)cc1`?
G9a inh: inactive; VDR inhibitor: inactive

Results for COc1ccc(-c2nc(C#N)c(N3CCC(C)CC3)o2)cc1 ?
MmCpn inh: inactive; CCT modulator: inactive; G9a inh: 14.1µM; PLK1 PBD inh: inactive; Sfp inh: inactive; VDR inhibitor: inactive

What do the screens show for `O=C(CC(NCCc1ccccc1)C(=O)O)Nc1ccc(O)cc1` (configuration not stated)?
MmCpn inh: inactive; G9a inh: 22.4µM; Sfp inh: inactive

What do the screens show for `Cn1nnnc1SCCCNCc1ccc(-c2ccc(Br)cc2)o1`?
G9a inh: inactive; VDR inhibitor: inactive

Screens as filed in PubChem.
